Results taken from ChEMBL document CHEMBL4513216, “Probing the Open Global Health Chemical Diversity Library for Multistage-Active Starting Points for Next-Generation Antimalarials” (ACS Infect Dis, 2020).
Out of some 69,000 compounds screened, about 8,600 (12%) showed an effect of 50% or more. The sample as a whole holds a higher share of strong results than the screen did.

test system: Plasmodium berghei; assay: Screen against P. berghei liver stage (PbLuc), transformed with Luciferase, at 10uM; format: functional, HepG2; conditions: tested at 10 uM

Compound	INHIBITION
CNc1nnc(CCn2nc(C)c(Br)c2C)s1	7.38%
CCCC1c2ccccc2CCN1CCS(C)(=O)=O (stereo unspecified)	22.8%
O=C(c1cscn1)N1CCC2(CCN(Cc3nccs3)CC2)C1	14.8%
CNC(=O)[C@@H]1C[C@H]2CN(c3ncccn3)C[C@H]2N1C(C)C	24.6%
Cc1cc(CNS(C)(=O)=O)ccc1N(C)C	25.5%
N#Cc1cn(C2CC2)c(=O)n(CC(O)c2ccc(Cl)cc2)c1=O (stereo unspecified)	9.1%
Cc1nc(C)n(CC2CCCN(CC(=O)N3CCCC3)C2)n1 (stereo unspecified)	7.67%
NC(=O)C(NCc1ccc(Cl)s1)c1ccccc1 (stereo unspecified)	-22.6%
c1cc(N2CCC3(COCc4cnc(NCC5CC5)nc43)C2)ncn1 (stereo unspecified)	31.7%
O=c1c2cn[nH]c2nc(SCCN2CCOCC2)n1-c1ccccc1	21.5%
O=C(c1cc(-c2cccs2)cs1)N1CCSCC1	-61.1%
CO[C@H]1CN(C(=O)c2ccc[nH]2)[C@@H]2COC[C@H]12	-29%
O=C(c1c2c(NCC3CC3)ncnc2n2ccccc12)N1CCCC1	26.5%
CC(C)CN1CC(c2nc(-c3ccc(F)cc3)c[nH]2)CC1=O (stereo unspecified)	27.5%
CCCS(=O)(=O)N1CCC(n2nc(-c3cc(C)oc3C)ccc2=O)CC1	68.4%
CCN(CC)C(=O)Nc1cccc(Oc2ccccn2)c1	20%
COc1cccc(Nc2nc(C3CCCNC3)c3sc(C)c(C)n23)c1 (stereo unspecified)	11.65%
CC(=O)Nc1cccc(CN2CCCC2C(=O)Nc2nccs2)c1 (stereo unspecified)	34.6%
CCc1c(C(=O)O)nnn1-c1ccc(C)cc1C	39.2%
O=C(Cc1cn2ccsc2n1)N(Cc1ccco1)CC1CCCO1 (stereo unspecified)	7.21%
CC(C)n1cnc2c1C(C(=O)NCCC#N)N(Cc1ccccc1)CC2 (stereo unspecified)	15.1%
Cc1nn(C)cc1CN1CCc2nc(-c3cccnc3)nc(O)c2C1	38.8%

Compound	INHIBITION
Cc1nccn1C1CCCN(C(=O)c2cc(Cl)c3c(c2)OCO3)C1 (stereo unspecified)	-15.5%
CCOc1ccc(C(=O)CCC(=O)N(C)Cc2snnc2C)cc1C	29.7%
Cn1ccc(C(=O)NC2CCC23CCN(C(=O)N2CCCC2)CC3)c1 (stereo unspecified)	20.5%
CC(C)N1CCOC(CC(=O)N2CCCN(c3ccc(F)cc3)CC2)C1 (stereo unspecified)	22.1%
CS(=O)(=O)c1ccc(C(=O)NCc2nc3cc(F)ccc3[nH]2)cc1	52.2%
CCn1nc2c(cc1=O)CN(Cc1nc(-c3ccoc3)no1)CC2	42.1%
O=C(NCCOc1ncc(Cl)cc1Cl)c1ccoc1	24.6%
Cc1cccc2sc(NC(=O)CN3CCCC(O)(CO)C3)nc12 (stereo unspecified)	74.5%
CC(C)N1CCC(Cc2cc(-c3ccccc3C(=O)O)ncn2)CC1	18.8%
Cn1cc(C(=O)Nc2ccc(CC(=O)NCC(F)(F)F)cc2)nn1	50.5%
CCN(Cc1ccc2c(c1)OCCO2)C(=O)NCc1nncn1CC	11.4%
c1ccc(-c2cnn3cc(CN4CCC5(CCO5)CC4)cnc23)cc1	87.4%
Cc1ccc(O)c(CN2CCCCC2CCN2CCOCC2)c1 (stereo unspecified)	30.3%
COc1ccc(C2CCCN2C(=O)NCCNc2ccccn2)cc1 (stereo unspecified)	-21.2%
CCO[C@H]1CO[C@@]2(CCCN(Cc3nc(C)cs3)C2)C1	11.8%
Cc1ccccc1CN1CCN(C(C)c2nc(C3CC3)no2)CC1 (stereo unspecified)	5.7%
COCCc1noc(C2CCCN(c3ncnc4c3CCC4)C2)n1 (stereo unspecified)	78.8%
CCc1ccc(S(=O)(=O)N2Cc3c(CN(C)C)nn(C)c3C2)cc1	72%
O=C(c1cc(C2CC2)on1)N1CCCC(n2cccn2)C1 (stereo unspecified)	27.65%
Cc1ccc2nc(C(=O)N3CCCC[C@]4(C)NC(=O)CCC[C@H]34)cn2c1	-56.2%
CC(C)c1cc(NC(=O)CN2CCC(N3CCCCC3)CC2)on1	74.1%
CC(C)COc1cncc(NCCc2nnc3ccccn23)n1	55.4%

Compound	INHIBITION
Cc1cc(C)n(CC2CCCCN2C(=O)CCc2ccncc2)n1 (stereo unspecified)	4.52%
Cn1ccc(C(=O)NCc2cccc(CN3CCCC3)c2)cc1=O	48.8%
CS(=O)(=O)Cc1nc(CN2CCCc3sccc3C2)cs1	36.2%
O=C(NCc1nnc2n1CCC2)c1ccc(Br)s1	49.4%
Cc1cccc(CNCC2COC3(CCCCC3)O2)c1C (stereo unspecified)	-3.77%
CN(CCc1ccncc1)CCc1nccs1	79.5%
CCc1ocnc1C(=O)N1CCCC(n2nc(C)nc2C)C1 (stereo unspecified)	11.715%
CC(=O)N1C[C@@H](c2ccsc2)[C@@H]2CN(Cc3ccccc3)CC[C@@H]21	16.9%
CS(=O)(=O)NCC1CCCN(C(=O)Nc2cccnc2N2CCCC2)C1 (stereo unspecified)	-8.69%
Cc1cncc(C(=O)N2CC[C@@]3(C[C@H](NS(C)(=O)=O)CCO3)C2)c1	54.4%
Cc1ccc(CN2CCCC3(CCN(S(=O)(=O)N(C)C)C3)C2)o1 (stereo unspecified)	48.3%
COc1ccc(F)c(CN2CCCC3(CCN(S(C)(=O)=O)C3)C2)c1 (stereo unspecified)	47%
CC(C)(NCCCOc1ccc(C#N)cc1)c1nccs1	53.8%
CCOCc1nn(C)c2c1CN(CCO)CC2	27.6%
COc1cc(-c2cnnc(NCCSC)n2)cc(OC)c1OC	52.2%
Cn1cc(-c2nnn3c2COC(CNCc2ccncc2)C3)cn1 (stereo unspecified)	39.3%
CNCC[C@H]1CC(C)(C)Oc2ccc(OCC3CC3)cc21	42.6%
CC(C)=CCN1CCN(Cc2nccn2C)[C@H]2CS(=O)(=O)C[C@H]21	23.9%
CCn1ccnc1CN1CCN(C(C)C(=O)NCc2ccco2)CC1 (stereo unspecified)	18.6%
COc1ccc2c(c1)CN(CC1CC1)C(=O)CCN2CC(C)(C)O	23.7%
CCN1CCN(Cc2ccnc(-c3cccnc3)n2)CC1	46.1%
Cc1ccc(CN(CCCN2CCOCC2)Cc2cncn2C)o1	30.4%
